We go through 54 molecules from PubChem BioAssay AID1745856 (National Center for Advancing Translational Sciences (NCATS), 2022).

About 270 (0.23%) of roughly 120,000 compounds were called active. Roughly 5% stayed inconclusive and do not appear here. The list comes from a sample in which actives are over-represented; it also holds similar structures and randomly drawn compounds. Values without a mark were called inactive. Calls follow the shape of the full dose curve.
% is scaled to controls: 0 for no effect and ±100 for the full control effect; potency is read from the fitted curve at half-maximal effect.

A short description of the test: Primary qHTS Assay for Foot and Mouth Disease Virus Antivirals against NCGC Sytravon and CBC Compound Libraries: Firefly Luciferase Signal. Also: nearly all actives have a fitted effect of over 60% in size. Conditions: FMDV antiviral cell assay; series mostly up to 57.5 µM; activity change, negative = inhibition: at the top concentration. In general terms: In qHTS, concentration-response curves come from the screen itself.
As to `Cc1cc(C)c2c(c1)/C(=N/Nc1nc3ccccc3[nH]1)CCC2`, the Potency was 4.47 µM (active).

Take `COC(=O)c1ccc(S(=O)(=O)Nc2cccc(C(=O)OC)c2)cc1`: the “activity change, negative = inhibition” value was 6.65%.

With `Cc1nn(CC(=O)NC(C)(C)C)c(C)c1S(=O)(=O)N1CCCC(C(=O)N2CCOCC2)C1` (centres undefined), the “activity change, negative = inhibition” value was -2.97%.

Consider `N#C/C(=C/c1ccco1)c1nc2ccccc2[nH]1`, for which the “activity change, negative = inhibition” value is 181%.

On to `COc1ccc(C(=O)Nc2c(NCC3CCCCC3)c3ccccc3oc2=O)cc1OC`, for which the “activity change, negative = inhibition” value is -1.4%.

For `CCN1CCCC1CNC(=O)c1cccc2c(=O)c(C)c(-c3ccccc3)oc12` (centres undefined), the “activity change, negative = inhibition” value was -14.1%.

For the molecule `Cc1ccc(NC(=O)COC(=O)c2ccc(C3Nc4ccccc4S(=O)(=O)N3)cc2)cc1` (centres undefined), the “activity change, negative = inhibition” value is 2.63%.

As for `COc1ccc2c(C)c(CC(=O)NCc3ccccc3Cl)c(=O)oc2c1`, the “activity change, negative = inhibition” value is 17.9%.

As for `COc1ccc(-c2cc(C(F)(F)F)nc(S(=O)(=O)CCC(=O)NCc3ccccc3)n2)cc1`, the “activity change, negative = inhibition” value is 17.2%.

Take `CCCS(=O)(=O)c1ncc(Cl)c(C(=O)Nc2scc(-c3ccccc3)c2C(=O)OCC)n1`: the “activity change, negative = inhibition” value was 12.2%.

Regarding `CCOc1ccc(N(Cc2ccccc2)C(=O)c2nc(SCC)ncc2Cl)cc1`, the “activity change, negative = inhibition” value is 0%.

Consider `Cc1ccccc1NC(=O)CSc1nc(C2CC2)n(-c2ccccc2)n1`, for which the “activity change, negative = inhibition” value was 2.27%.

As for `COC(=O)CCCn1c(C)cc(C(=O)COC(=O)c2nccnc2N)c1C`, the “activity change, negative = inhibition” value is 155%.

As to `CC(C)Oc1ccc(C2CC(=O)NC3=C2C(=O)CC(C)(C)C3)cc1` (centres undefined), the “activity change, negative = inhibition” value is 24.8%.

Take `CCCCC(CC)CNC(=O)CCCCn1c(=O)[nH]c2ccsc2c1=O` (centres undefined): the “activity change, negative = inhibition” value is -10.5%.

In the case of `CNC(=O)NC(=O)CN1CCCC(c2nc3ccccc3o2)C1` (centres undefined), the “activity change, negative = inhibition” value is -2.97%.

With `Cc1ccc(Cn2c(Br)nc3c2c(=O)n(C)c(=O)n3C)cc1`, the “activity change, negative = inhibition” value is 9.46%.

For the molecule `COc1ccc(NC(=O)COC(=O)c2nn(C)c(=O)c3ccccc23)cc1Cl`, the “activity change, negative = inhibition” value was 8.49%.

`CCCn1c(NC(=O)c2oc3ccc(OC)cc3c2C)nc2ccccc21`: the “activity change, negative = inhibition” value was 6.06%.

With `Clc1ccc(CNc2n[nH]c(-c3ccco3)n2)c(Cl)c1`, the “activity change, negative = inhibition” value is 2.56%.

For `Cn1c(=O)[nH]c(=O)c2c1nc(NC1CCCCC1)n2CCCc1ccccc1`, the “activity change, negative = inhibition” value was -4.08%.

Take `Cc1cc(-c2ccc(C)c(S(=O)(=O)N3c4ccccc4CC3C)c2)on1` (centres undefined): the Potency was 14.1 µM (active).

Consider `CC(C)C(=O)NC(Nc1cccc(Cl)c1Cl)C(Cl)(Cl)Cl` (centres undefined), for which the “activity change, negative = inhibition” value is 3.54%.

For the molecule `COc1ccc(Nc2cc(C(=O)NCCCN(C)c3ccccc3)c3ccccc3n2)c(OC)c1`, the “activity change, negative = inhibition” value was -7.92%.

As for `O=C(/C=C/c1ccc(Cl)cc1)OC1CCCCC1=O` (centres undefined), the “activity change, negative = inhibition” value is 131%.

`COc1nc2ccccc2nc1N1CCC(C(=O)NCc2ccccc2)CC1`: the “activity change, negative = inhibition” value is -6.82%.

For the molecule `CC(NC(=O)Cn1nnn(-c2ccccc2)c1=O)c1ccccc1` (centres undefined), the “activity change, negative = inhibition” value was -1.05%.

In the case of `CC(NC(=O)C(=O)Nc1cc(Cl)ccc1Cl)c1ccccc1` (centres undefined), the “activity change, negative = inhibition” value is 0%.

Take `CCOc1ccc(N(Cc2ccccc2)C(=O)c2nc(S(C)(=O)=O)ncc2Cl)cc1`: the Potency was 22.4 µM (active).

Regarding `FC(F)(F)c1cnc(Sc2nnc(C3CC3)n2-c2ccccc2)c(Cl)c1`, the “activity change, negative = inhibition” value is -10.1%.

Turning to `CCOC(=O)C1=C(C)NC(=O)NC1c1ccc(C(=O)OC)cc1` (centres undefined), the “activity change, negative = inhibition” value is 48.5%.

Take `CCn1c(=O)c2sccc2n(CC(=O)N2CCOc3ccc(C)cc32)c1=O`: the “activity change, negative = inhibition” value was -4.07%.

Consider `Fc1ccc(N=Cc2cccc(Oc3ccccc3)c2)c(F)c1F`, for which the “activity change, negative = inhibition” value is 8.8%.

Turning to `COc1ccc(C23CC4CC(CC(C4)C2)C3)cc1C(=O)NC(c1ccccc1)c1ccccc1`, the “activity change, negative = inhibition” value is -0.0842%.

As to `CCOC(=O)C1(C(C)=O)CC(C(=O)c2ccccc2)C(c2ccccc2)C(C(=O)c2ccccc2)C1` (centres undefined), the “activity change, negative = inhibition” value was 1.77%.

On to `CC(Oc1ccccc1F)C(=O)Nc1c(F)cccc1F` (centres undefined), for which the “activity change, negative = inhibition” value is -5.6%.

`CCc1cccc(CC)c1NC(=O)CC(C)(C(=O)O)c1ccccc1` (centres undefined): the “activity change, negative = inhibition” value was -1.95%.

Regarding `Cn1ccnc1C(NC(=O)Cc1ccsc1)c1ccccc1F` (centres undefined), the “activity change, negative = inhibition” value is -5.78%.

`O=C(CSc1n[nH]c(-c2cc(Cl)ccc2Cl)n1)N1CCCC1`: the “activity change, negative = inhibition” value is 14.1%.

On to `O=C(NC12CC3CC(CC(C3)C1)C2)C1CCCO1` (centres undefined), for which the “activity change, negative = inhibition” value was 0.929%.

Take `COc1ccc2c(c1OC)C(=O)OC2Nc1nc(-c2ccccc2)cs1` (centres undefined): the Potency was 28.2 µM (active).

As for `O=C(c1ccn(COc2ccccc2)n1)N1CCN(Cc2ccc(Cl)c(Cl)c2)CC1`, the “activity change, negative = inhibition” value was -20.2%.

For the molecule `O=C(Oc1ccc(Br)cc1)c1cnccn1`, the “activity change, negative = inhibition” value is 142%.

In the case of `CC(C)(C)c1ccc(-c2nnc(-c3ccc(Br)o3)o2)cc1`, the “activity change, negative = inhibition” value is 227%.

Consider `C=CCn1c(-n2nc(C)cc2C)nc2c1c(=O)n(CCOCC)c(=O)n2C`, for which the “activity change, negative = inhibition” value was 8.16%.

With `CCCCn1c(=O)[nH]c(=O)c2c1nc(-c1ccc(OCC#N)c(OC)c1)n2C`, the “activity change, negative = inhibition” value is -6.14%.

In the case of `Cc1ccc(NC(=O)c2nc(S(=O)(=O)Cc3cccc(C)c3)ncc2Cl)cc1`, the Potency is 22.4 µM (active).

`CCCCN(CCCNC(=O)c1cc(Nc2ccccc2OC)nc2ccccc12)c1ccccc1`: the “activity change, negative = inhibition” value was -0.272%.

Regarding `COc1cc(OC)cc(C(NC(=O)NOCc2ccccc2)c2nccn2C)c1` (centres undefined), the “activity change, negative = inhibition” value was 21.3%.

As to `COC(=O)c1c(C)[nH]c(C(=O)N2CCCCCC2c2ccc(OC)cc2)c1C` (centres undefined), the “activity change, negative = inhibition” value was 27.9%.

With `CCCc1cc(=O)oc2cc(OCC(=O)NCc3ccc(S(N)(=O)=O)cc3)ccc12`, the “activity change, negative = inhibition” value was 0.254%.

`COc1ccc(Cl)cc1NC(=O)COC(=O)c1nn(C)c(=O)c2ccccc12`: the “activity change, negative = inhibition” value is 4.36%.

Regarding `COC1CC(OC2CCC3(C=O)[C@H]4CCC5(C)C(C6=CC(=O)OC6)CCC5(O)[C@@H]4CCC3(O)C2)OC(C)C1O` (some centres undefined), the Potency is 0.282 µM (active).

For `Cc1cc(C(F)(F)F)nn1Cc1nc2c3c4c(sc3ncn2n1)CCC4`, the “activity change, negative = inhibition” value was -9.93%.
